# Screening results deposited in PubChem by National Center for Advancing Translational Sciences (NCATS).
# Pf Dd2 growth – inhibitors of Plasmodium falciparum Dd2 growth; Potency, µM (highest dose often 28.9 µM), for the others: at the top dose activity, negative = inhibition, hits mostly inhibitors; actives 4.3% (n = 120,000); AID 1347417; P. falciparum Dd2 growth, SYBR Green, 72 h; active = well fitted inhibition curve with a large enough effect;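 also: plate controls were DMSO vehicle for no effect and reference drug for full effect; nearly all actives have a fitted effect of over 65% in size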
#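 Readout: SYBR Green fluorescence, 485 nm excitation, 535 nm emission, after ~16 h lysis at 37C. Before that, Dd2-infected red cells (2.5% hematocrit) grew 72 h with compound, 29 uM top final concentration.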
# * marks the source's active call; other numbers are inactive results; i = inactive; [ ] = remark or other dose. The entries come from a sample that favours hits as a whole. Potency is read from the fitted curve at half-maximal effect.
SMILES,Pf Dd2 growth
O=C(NCc1ccccc1)c1nc2c(o1)CCN(Cc1ccc(F)c(Cl)c1)CC2,-21.2%[44.1 µM]
CC(=O)N1CCc2c(sc3c2c(=O)n(-c2cc(Cl)ccc2C)c(=O)n3Cc2ccccc2F)C1,10µM*
CCN1c2cc(C(=O)NCc3cccc(C)c3)ccc2C(=O)N2CCCCC21 (stereo not drawn),i
COCCNC(=O)c1cc2c(=O)[nH]c(-c3ccccc3)cn2n1,-6.0%
Cn1cccc1C(=O)N1CCCCCCNC(=O)CC1,18.3%
CC(C)COc1ccc(C(=O)N2CCN(CCc3ccncc3)CC2)cc1,24.1%
CCN1c2cc(C(=O)Nc3ccc(Br)c(C)c3)ccc2C(=O)N2CCCCC21 (stereo not drawn),5.62µM*
COCCn1ncc(N2CCCC(CC(=O)N(C)CCc3ccccn3)C2)cc1=O (stereo not drawn),i
Cc1nnc2n1CCC(N(C)C(=O)c1ccc3c(c1)OCO3)CC2 (stereo not drawn),2.1%
CCc1nc2cc(N3CCC(C(=O)O)CC3)cnc2nc1CC,i
O=C(NC1CC1)c1ccc2nnc(-c3ccc(Cl)cc3)n2c1,7.1%
CCc1cccc(-n2nnnc2N2CCN(C(=O)Nc3ccc(C)c(Cl)c3)CC2)c1,-23.0%
CC(C)N1CCC(C(=O)N2CCCN(Cc3cccs3)CC2)CC1,5.4%
O=C(O)CC1COCCN1C(=O)Cn1cnnn1 (stereo not drawn),6.6%
COc1ccc(-c2cc(C(=O)Oc3ccc(C)cc3)c3cc(C)ccc3n2)cc1,i
CN1C[C@@H](N)C[C@H]1C(=O)N1CCC2(CC1)Nc1ccccc1NC2=O,-6.1%
COc1ccc(-c2cc(C(=O)Oc3cccc(C)c3)c3cc(C)ccc3n2)cc1,42.6%
Cc1nc(CN2C(=O)OC3(CCN(CCCc4ccccc4)CC3)C2(C)c2ccccc2)cs1 (stereo not drawn),i
Cc1ccc(C)c(N2CCN(CCCNC(=O)c3cnn(-c4cccc(Cl)c4)c3C3CCN(C(=O)OC(C)(C)C)CC3)CC2)c1,1.41µM*
CC(C)CN1C(=O)CO[C@H](c2ccc(NC(=O)c3ccccc3)cc2)[C@H]1CO,-1.6%[44.1 µM]
COc1ccc(CNC(=O)CC[C@H]2CNC(=O)[C@@H]3[C@@H](CCN3Cc3cccc(Cl)c3)N2C)cc1,i
COc1ccc(C(=O)Nc2cc(C(C)C)c(O)c(S(=O)(=O)c3ccc(OC)cc3)c2C)cc1,i
COc1ccccc1NC(=O)C1=C(C)Nc2c(C(=O)Nc3ccc(C)cc3)cnn2C1c1cccc(OC)c1OC (stereo not drawn),13.1%
CCOC(=O)c1cnc2c(ccc3ccccc32)c1Nc1ccc(OC)cc1OC,0.4%
Cn1cnnc1CC1CCN(C(=O)NC2CCCCC2)C1 (stereo not drawn),i
SMILES,Pf Dd2 growth
O=C(NCc1ccc(F)cc1)c1cc(C2CC2)nc2onc(C3CCNCC3)c12,10µM*
Cc1ncsc1CN1CCCN(S(C)(=O)=O)C(c2ccccc2)CC(=O)NCC1 (stereo not drawn),0.0%
Cc1ccc(NC(=O)c2ccc(N(Cc3ccccc3)S(C)(=O)=O)cc2)cc1,6.31µM*
NC(=O)NCC(=O)N1CCCC(Nc2ccc3c(c2)OCCO3)C1 (stereo not drawn),i
C#CCN(C)C(=O)C[C@@H]1c2nc(NC(=O)COC)sc2C[C@@H]2[C@](C)(CO)[C@H](O)CC[C@]21C,0.9%
Cc1cccc(N(C)c2ccc3cc(S(=O)(=O)N4CCCC4)ccc3n2)c1,2.1%
COc1ccc(/C=C/C(=O)Nc2ccc3nc(N4CCCCC4)cc(C)c3c2)cc1OC,3.98µM*
O=C([C@@H]1C[C@H](F)CN1S(=O)(=O)c1cccc(C(F)(F)F)c1)N1CCCCC1,i
COc1ccc(C(=O)Nc2nc3c(s2)CCCC3)cc1Cl,-24.6%
O=C(CC1CNCCO1)N1CCN(C(=O)c2ccccc2)CC1 (stereo not drawn),-3.5%
CCOc1ccccc1NC(=O)C1=C(C)Nc2ncnn2C1c1ccc(C)o1 (stereo not drawn),-9.8%
COC[C@@H]1CN(C(=O)Cn2ccc(C)n2)C[C@H]1c1ccccn1,8.7%
O=C(c1cccnc1)N1CCC2(CC1)NCCc1c2[nH]c2ccccc12,-13.1%
CCC1Oc2ccc(NC(=O)C(CC)c3ccccc3)cc2CN(Cc2ccccc2)C1=O (stereo not drawn),-14.6%
CN1CCCC2(C1)CN(C)c1ccc(C(=O)NCCc3ccccc3)cc12 (stereo not drawn),-26.6%[44.1 µM]
CCC(=O)N1CCc2cc(Br)cc(S(=O)(=O)CCC(=O)Nc3ccc(CC)cc3)c21,-4.9%
C=CCN1CCN(C(=O)CCC[C@@H]2[C@H]3CCCN4CCC[C@@H](CN2Cc2ccccc2)[C@@H]34)CC1,i
COCC(=O)N1C[C@@H]2C[C@H]1C(=O)N(Cc1ccc(OC)cc1)c1ccccc1O2,1.4%[44.1 µM]
Cc1nccn1CCNC(=O)c1ccc(CC2CCN(S(C)(=O)=O)CC2)cc1,i
CCN(Cc1ccc(C)o1)C(=O)c1cccc(CCC(C)(C)O)c1,3.5%
Cc1cccn2c(Nc3ccc4c(c3)OCCO4)c(-c3ccc(Br)o3)nc12,8.91µM*
COCCN1C(=O)c2cccn2CC1CNC(=O)Cc1ccccc1 (stereo not drawn),i
CCCCCC(=O)Nc1nc2c(s1)C[C@@H]1[C@](C)(CO)[C@H](O)CC[C@@]1(C)[C@@H]2CC(=O)NCc1ccccc1,-6.2%
CC1(C(=O)N2C[C@@H](Oc3cccnc3)C[C@H]2C(=O)N2CCCC2)CCCCC1,i
CCc1ccc(C2C(C(=O)Nc3ccccc3OC)=C(C)Nc3nc(SCc4ccccc4)nn32)cc1 (stereo not drawn),-9.0%
SMILES,Pf Dd2 growth
CCOC(=O)C1CCCN(C(=O)C2CC(c3ccc(OC)c(OC)c3)CN(C(=O)COC)C2)C1 (stereo not drawn),i
CCN(CC)C(=O)C[C@@H]1c2nc(NC(=O)CC(C)(C)C)sc2C[C@@H]2[C@](C)(CO)[C@H](O)CC[C@]21C,i
COc1ccc(CN2CC[C@H](CNC(=O)C3CC3)[C@H](N(C)C)C2)c(OC)c1,i
O=C1NC[C@@H](CCC(=O)N2CCN(c3ccccc3)CC2)N2C[C@@H](NCc3ccc(CO)o3)C[C@@H]12,-2.6%
COc1cccc(-c2ccc3c(N)c(C(=O)Nc4ccc(C)c(F)c4)sc3n2)c1,4.8%
C[C@]1(CO)C2CC[C@@H](O)[C@@H](CC(=O)NCc3cccs3)[C@]2(C)CC[C@H]1OC(=O)NC1CCCCC1 (stereo partly drawn),11.2µM*
COc1ccc(CCN2C(=O)c3[nH]nc(-c4ccccc4O)c3C2c2cccc(OC)c2)cc1 (stereo not drawn),10µM*
COc1ncccc1-c1ncc2c(n1)OCCN(Cc1ccc(F)cc1F)C2=O,-24.5%[44.1 µM]
COc1cccc(CSc2nc3ccncc3n2CC(=O)Nc2ccc(OC)c(OC)c2OC)c1,-9.9%
CCCN(CCC)CCNC(=O)c1cc2c(-c3ccccc3F)nn(C)c2s1,3.98µM*
Fc1ccc(Nc2nc(-c3cccc(Cl)c3)c3c(n2)-c2ccccc2OC3)c(F)c1,-14.9%
CCCCn1c(NCc2cc(Cl)ccc2O)nc2ccccc21,3.16µM*
CCOc1ccc(N2CC(NC(=O)Cc3cccs3)CC2=O)cc1 (stereo not drawn),i
CCOc1ccc(-c2n[nH]c3c2C(c2cccs2)N(c2ccc(Br)cc2)C3=O)cc1 (stereo not drawn),3.55µM*
COc1ccc(NC(=O)c2cc3c(=O)n(C)c4ccccc4c3s2)cc1Cl,4.3%
O=C1CCN(S(=O)(=O)c2ccccc2)CCCN(Cc2ccccn2)CCN1,i
